In PubChem BioAssay (EPA / NIEHS) one finds outcome and AC50 data, which are given here for 31 compounds.

Inconclusive results are not listed. Active and inactive are the calls of the source. Rule for the calls, unless noted: active = hit-call score of the fitted dose curve at least 0.9, where 1 is the maximum; inactive = score below 0.9.

A short description of test [1]: ATG_TCF_b_cat_CIS: Attagene CIS-FACTORIAL HepG2 Assay for human T-Cell-Factor with beta-catenin (TCF/b-cat) (AID 2282965). The following applies: HepG2 TCF/beta-catenin cis-reporter transcription, actives raise or lower the signal. In outline: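 HepG2, transient MRTU transfection, cis-element-driven reporters (endogenous TFs). 24 h compound exposure. Readout: reporter mRNA by RT-PCR + 6-FAM primer extension, HpaI digest, capillary electrophoresis. Gain/loss fit vs DMSO baseline.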

Test [2] is described as follows: ATG_TAL_CIS: Attagene CIS-FACTORIAL HepG2 Assay for human TAL Basal Promoter (AID 2282966).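 Note: background control endpoint measuring basal TAL promoter reporter mRNA not a specific factor.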 Particulars: HepG2 Attagene cis-factorial TAL promoter reporter; actives raise or lower the signal. In outline: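 Readout: reporter mRNA, fluorescence by CE. System: HepG2, transient multi-reporter transfection, endogenous TF activity. Exposure: 24 h. Analysis: bidirectional, DMSO-normalized; background control.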

The nature of test [3]: ATG_TGFb_CIS: Attagene CIS-FACTORIAL HepG2 Assay for human Transforming Growth Factor (TGF) (AID 2282967). The following applies: HepG2 Attagene CIS TGFb reporter, mRNA transcription; actives raise or lower the signal. In outline: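 Cells were dosed for 24 hours, after which total RNA was reverse-transcribed and reporter sequences amplified, labeled and sized by capillary electrophoresis. Activity was fitted in both directions against DMSO.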

Test [4] concerns the target X-box-binding protein 1 (Homo sapiens) (UniProt P17861). The test can be described thus: ATG_Xbp1_CIS: Attagene CIS-FACTORIAL HepG2 Assay for human X-box Binding Protein 1 (XBP1) (AID 2282972). Particulars: HepG2 XBP1 cis-element reporter, Attagene multiplex; actives raise or lower the signal. In outline: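 HepG2, transient MRTU transfection (cis-promoter driven), 24 h compound exposure. Total RNA → oligo(dT) RT → PCR → 6-FAM labeling → HpaI cut → CE. Bidirectional fit vs DMSO.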

Test [5] in a line: ATG_GAL4_TRANS: Attagene TRANS-FACTORIAL HepG2 Assay for GAL4 (Internal Marker) (AID 2282976; active = hit-call score of the fitted dose curve at least 0.9, where 1 is the maximum). Particulars: HepG2 Attagene TRANS GAL4 internal marker reporter. In outline: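 Fluorescence from capillary electrophoresis of labelled RT-PCR products quantifies reporter mRNA induction after 24 h dosing of HepG2 cells carrying transfected GAL4-UAS reporter transcription units. Vehicle DMSO serves as baseline.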

In test [6] the target is Nuclear receptor subfamily 1 group I member 3 (Homo sapiens) (UniProt Q14994). The test can be described thus: ATG_CAR_TRANS: Attagene TRANS-FACTORIAL HepG2 Assay for human Constitutive Androstane Receptor (CAR) (AID 2282969; active = hit-call score of the fitted dose curve at least 0.9, where 1 is the maximum;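 note: activators raise reporter mRNA above DMSO so AC50 marks induction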). Particulars: HepG2 Attagene TRANS-FACTORIAL CAR reporter. In outline: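 HepG2 cells transiently transfected with GAL4-UAS reporter units; TRANS format reads activity of exogenous chimeric NR-Gal4 protein. After 24 h dosing, reporter mRNA quantified by RT-PCR, 6-FAM labelling and capillary electrophoresis; gain of signal fitted against DMSO.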
Sequence of Nuclear receptor subfamily 1 group I member 3 (Homo sapiens) (Q14994 whole entry, looked up, the tested form may be a part): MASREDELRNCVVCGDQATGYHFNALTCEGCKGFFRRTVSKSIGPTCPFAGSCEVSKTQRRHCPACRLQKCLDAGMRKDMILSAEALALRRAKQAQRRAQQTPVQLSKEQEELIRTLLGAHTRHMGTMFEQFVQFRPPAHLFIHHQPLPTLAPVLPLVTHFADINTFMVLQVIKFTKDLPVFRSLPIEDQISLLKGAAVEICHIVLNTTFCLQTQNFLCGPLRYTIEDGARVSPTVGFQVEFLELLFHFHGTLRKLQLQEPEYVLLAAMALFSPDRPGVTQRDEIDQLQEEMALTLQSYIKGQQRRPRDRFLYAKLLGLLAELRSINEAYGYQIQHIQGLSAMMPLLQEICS

Test [7] in a line: ATG_M_19_TRANS: Attagene TRANS-FACTORIAL HepG2 Assay for M19 Transcription Factor (Internal Marker) (AID 2282974; active = hit-call score of the fitted dose curve at least 0.9, where 1 is the maximum). The following applies: HepG2 Attagene TRANS-FACTORIAL M19 internal marker reporter. In a few lines:
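Transfected HepG2 (GAL4-UAS MRTUs), 24 h compound, TriZol RNA, DNase-treated RT, reporter PCR, FAM label, HpaI digest, CE fluorescence; gain vs DMSO.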

Test [8] deals with Estrogen receptor (Homo sapiens) (UniProt P03372). The test can be described thus: ATG_ERa_TRANS: Attagene TRANS-FACTORIAL HepG2 Assay for human Estrogen Receptor alpha (ERa) (AID 2282970; active = hit-call score of the fitted dose curve at least 0.9, where 1 is the maximum). Particulars: HepG2 Attagene TRANS ERa GAL4 reporter, mRNA. In a few lines:
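Transactivation via ERa-Gal4 chimera in HepG2; 24 hour incubation; reporter mRNA detected by fluorescence RT-PCR and capillary electrophoresis.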

In test [9] the target is Steroid hormone receptor ERR1 (Homo sapiens) (UniProt P11474). The test can be described thus: ATG_ERRa_TRANS: Attagene TRANS-FACTORIAL HepG2 Assay for human Estrogen-Related Receptor alpha (ERRa) (AID 2282971; active = hit-call score of the fitted dose curve at least 0.9, where 1 is the maximum). Particulars: HepG2 Attagene TRANS reporter, ERRa transactivation. In a few lines:
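HepG2 cells were transiently transfected with multiple GAL4-UAS reporter units, then dosed with compound for 24 h. Total RNA was reverse-transcribed, reporter cDNA PCR-amplified and fluorescently labelled, and fragments resolved by capillary electrophoresis; induction was compared with DMSO.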

Test [10] in a line: ATG_VDRE_CIS: Attagene CIS-FACTORIAL HepG2 Assay for human Vitamin D Receptor Element (VDRE) (AID 2282968). Particulars: HepG2 VDRE cis-reporter transcription, actives raise or lower the signal. In outline: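 Transiently transfected HepG2 cells carrying cis-regulated reporter transcription units were exposed for 24 h. Reporter mRNA was measured by RT-PCR with fluorescent labelling and capillary electrophoresis, and fitted in both directions against DMSO.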

As a reminder, the AC50 is the midpoint of the concentration-response curve, whichever way the signal moves.

Sequence of X-box-binding protein 1 (Homo sapiens) (P17861 whole entry, looked up): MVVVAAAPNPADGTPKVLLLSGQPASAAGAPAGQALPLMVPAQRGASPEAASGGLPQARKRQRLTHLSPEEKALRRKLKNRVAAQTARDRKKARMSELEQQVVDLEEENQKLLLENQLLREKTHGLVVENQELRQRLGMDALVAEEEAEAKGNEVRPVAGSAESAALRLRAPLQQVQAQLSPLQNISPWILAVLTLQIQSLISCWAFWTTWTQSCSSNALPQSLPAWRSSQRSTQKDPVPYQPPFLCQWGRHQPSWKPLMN
Sequence of Steroid hormone receptor ERR1 (Homo sapiens) (P11474 whole entry, looked up, the tested form may be a part): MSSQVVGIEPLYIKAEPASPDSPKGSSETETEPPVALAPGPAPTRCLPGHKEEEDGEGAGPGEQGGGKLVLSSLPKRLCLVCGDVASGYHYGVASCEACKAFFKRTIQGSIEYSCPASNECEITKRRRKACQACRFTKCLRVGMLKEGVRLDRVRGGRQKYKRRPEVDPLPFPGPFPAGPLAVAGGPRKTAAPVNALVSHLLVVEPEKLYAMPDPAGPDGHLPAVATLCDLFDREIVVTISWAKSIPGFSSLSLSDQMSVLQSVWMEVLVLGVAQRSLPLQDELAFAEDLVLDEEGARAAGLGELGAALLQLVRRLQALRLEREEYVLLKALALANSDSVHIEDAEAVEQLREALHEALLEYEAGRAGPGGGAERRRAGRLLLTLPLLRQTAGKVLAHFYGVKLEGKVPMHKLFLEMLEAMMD
Sequence of Estrogen receptor (Homo sapiens) (P03372 whole entry, looked up, the tested form may be a part): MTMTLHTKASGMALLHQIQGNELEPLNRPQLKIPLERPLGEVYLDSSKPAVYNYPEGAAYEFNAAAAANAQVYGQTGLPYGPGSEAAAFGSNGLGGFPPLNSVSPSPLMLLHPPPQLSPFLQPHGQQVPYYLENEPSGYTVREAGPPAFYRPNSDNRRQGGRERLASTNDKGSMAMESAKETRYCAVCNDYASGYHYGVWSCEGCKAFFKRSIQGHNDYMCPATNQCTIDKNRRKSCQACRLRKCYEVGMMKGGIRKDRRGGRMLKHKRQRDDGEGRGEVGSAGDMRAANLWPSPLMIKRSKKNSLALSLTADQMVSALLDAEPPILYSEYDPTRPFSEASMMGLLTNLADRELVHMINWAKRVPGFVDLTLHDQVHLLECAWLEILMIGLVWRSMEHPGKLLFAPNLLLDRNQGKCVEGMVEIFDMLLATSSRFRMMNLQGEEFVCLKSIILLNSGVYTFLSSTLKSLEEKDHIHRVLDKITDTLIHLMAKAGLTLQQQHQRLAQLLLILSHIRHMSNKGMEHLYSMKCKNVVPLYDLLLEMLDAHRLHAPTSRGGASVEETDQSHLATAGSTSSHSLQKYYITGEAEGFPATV

In the case of `CC(C)=CCCC(C)=CC(=O)O`, the compound was classed as inactive in test [1], in test [2], in test [3], in [4] and in [5].
Regarding `O=c1cc(-c2ccc(O)cc2)oc2cc(O)cc(O)c12`, the compound was called inactive in [1], in [2], in [3], in test [6] and in test [7]. Further, in test [4], the AC50 is 16.2 µM (active).
On to `[Na+]`, for which the compound was classed as inactive in test [1], in test [2], in test [3], in test [4], in [7] and in test [5].
With `Nc1ccc(N)c([N+](=O)[O-])c1`, the compound was classed as inactive in test [1], in [2], in test [3], in [6], in test [4] and in test [7]. The compound was classed as inactive in test [5]. For the same compound, in test [8], the AC50 was 37.8 µM (active) [middle of 5 runs].
With `Nc1ccn([C@H]2CC[C@@H](CO)O2)c(=O)n1`, the outcome in test [1], in [2], in [3] and in test [4] was inactive.
Consider `N#CCCCC(C#N)CCC#N` (stereo unspecified), for which the compound was classed as inactive in test [1], in test [2], in [3], in [9], in [4] and in test [5].
`CCO[Si](CCC#N)(OCC)OCC`: the result in test [1], in [2], in test [3], in test [8], in test [4] and in test [5] was inactive.
Consider `CCCCCCCCOS(=O)(=O)O`, for which the result in test [1], in test [2], in test [3], in test [6], in test [9] and in test [4] was inactive. Moreover, the result in [5] was inactive. In test [8], the AC50 was 100 µM (active).
For the compound `CC(C)(CO)CO`, the compound was classed as inactive in [1], in test [2], in [3], in [9], in test [4] and in test [7].
Consider `CC1=CCC(=C(C)C)CC1`, for which the result in test [1], in [2], in test [3], in test [6], in [4] and in test [7] was inactive. Moreover, the outcome in test [5] was inactive. In addition, the AC50 in test [8] was 33.3 µM (active).
With `CC(C)(O)C(=O)c1ccc(OCCO)cc1`, the compound was called inactive in [1], in test [2], in [3], in [4] and in test [5].
As for `CCCCCCCCOC(=O)c1ccc(O)cc1`, the compound was classed as inactive in test [1], in test [2], in test [3], in test [6], in test [4] and in test [7]. Also, in test [5], the compound was called inactive. For the same compound, the AC50 in test [8] is 5.53 µM (active).
Take `CCC(=O)OC(C)(C)C1CC=C(C)CC1` (stereo unspecified): the outcome in test [1], in test [2], in [3], in test [6], in test [4] and in test [7] was inactive. Besides, the compound was classed as inactive in test [5]. In addition, the AC50 in test [8] was 78.3 µM (active).
In the case of `C=C(C)CCCC(C)CCO` (stereo unspecified), the compound was called inactive in test [1], in test [2], in test [3], in test [8], in [4] and in test [5].
With `CC(C)Cc1ccccc1`, the compound was called inactive in test [1], in test [2], in test [3] and in test [4].
On to `CC(C)C(=O)c1ccccc1`, for which the call in test [1], in [2], in test [3], in test [9], in [4] and in test [7] was inactive. Further, the compound was called inactive in [5]. Further, the AC50 in [8] is 0.604 µM (active).
`CC(C)Cc1ccc(C(C)C(=O)O)cc1` (stereo unspecified): the result in [1], in test [2], in test [3], in test [6], in [9] and in test [4] was inactive. Also, the result in test [7] and in test [5] was inactive. Further, the AC50 in [8] is 36.4 µM (active).
Turning to `OCCN1CCOCC1`, the result in test [1], in [2], in [3], in test [6], in test [4] and in test [5] was inactive. In addition, in test [8], the AC50 was 67.5 µM (active).
For the compound `CC1=CCC(C(C)C)=CC1`, the result in test [1], in test [2], in test [3], in [6] and in [4] was inactive.
Turning to `CC(=O)OC(C)(C)C`, the call in [1], in test [2], in [3], in test [4], in [7] and in [5] was inactive.
Regarding `Cc1cc(O)c2c(c1)C(=O)c1cc(O)cc(O)c1C2=O`, the compound was called inactive in test [1], in [2], in test [3], in test [6] and in test [9]. For the same compound, the half-maximal activity concentration (AC50) in test [4] was 9.89 µM (active).
In the case of `NC(=O)NC(N)=O`, the call in test [1], in test [2], in test [3], in test [6], in test [8] and in test [4] was inactive. The compound was classed as inactive in test [5].
Turning to `CC/C(=C(\c1ccccc1)c1ccc(OCCN(C)C)cc1)c1ccccc1`, the compound was called inactive in test [1], in test [2], in [3], in [4] and in test [5].
For the compound `COc1cc(OC)c2ccc(=O)oc2c1`, the compound was classed as inactive in [1], in [2], in [3], in test [4] and in [5].
For the compound `NC(N)=NC(N)=NCCc1ccccc1`, the result in test [1], in test [2], in test [3], in test [8], in test [4] and in test [7] was inactive.
On to `CC(CO)c1ccccc1` (stereo unspecified), for which the compound was classed as inactive in test [1], in [2], in [3], in test [6], in test [8] and in test [4]. Moreover, the outcome in [7] and in test [5] was inactive.
On to `CCOC(=O)CC1(C)OCC(C)O1` (stereo unspecified), for which the outcome in test [1], in test [2], in test [3], in test [6], in [8] and in test [4] was inactive. The call in test [5] was inactive.
For the compound `CC1(C)CC(N)CC(C)(CN)C1` (stereo unspecified), the compound was classed as inactive in [1], in test [2], in test [3], in test [8] and in [4].
`C=C/C(C)=C/C/C=C(\C)CCC=C(C)C`: the result in test [1], in test [2], in test [10], in [8] and in test [4] was inactive.
With `CC(=O)Oc1c(C)c(C)c2c(c1C)CC[C@@](C)(CCC[C@H](C)CCC[C@H](C)CCCC(C)C)O2`, the outcome in [1], in test [2], in [10], in [8], in [9] and in test [4] was inactive.
As for `CC(C)CCOC(=O)CC(C)C`, the compound was classed as inactive in [1], in test [2], in [10], in test [6], in test [8] and in test [4]. Besides, the outcome in test [5] was inactive.
